The values below come from PubChem BioAssay (NCATS).

Test [1] in a line: AP1 Signaling Pathway (AID 357).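 Note: ME-180 reporter cells stimulated with EGF at its EC50 level; % is set by controls: 0 for no effect and ±100 for the full control effect.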 Conditions: ME-180 AP-1-bla reporter, EGF-induced, beta-lactamase ratio, 5 h. The gist of the method:
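Read-out was the 460nm/530nm emission ratio (excitation 405nm) after CCF4 loading for 2.5 hours at room temperature. Cells carried an AP-1-driven beta-lactamase reporter, were stimulated with EC50 EGF plus compound for 5 hours, and AC50 values came from titrations.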

Test [2] concerns the target Cytochrome P450 1A2 (Homo sapiens) (UniProt P05177). Put plainly: p450-cyp1a2 (AID 410; calls by dose curve; note: potency is the fitted concentration of half-maximal effect;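 for activity change, negative = inhibition: -100% = full effect of reference inhibitor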). The following applies: recombinant CYP1A2, luciferin-ME demethylation, luminescence; series mostly up to 57 µM. The method in brief: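 Read-out is luminescence from luciferin produced by CYP1A2 demethylation of Luciferin-ME (100uM, at Km). Detection reagent stopped the 60 min NADPH-dependent reaction; signals were normalized to 57 uM furafylline.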

Test [3] in a line: Cell Viability - BJ (AID 421; calls by dose curve;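 note: potency is the fitted concentration of half-maximal effect; cells exposed to compound for 40 hours at 37 °C before readout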). The following applies: BJ fibroblast viability, qHTS. The gist of the method:
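Quantitative HTS: ATP depletion in BJ cells after 40 hr compound exposure in complete culture medium, detected with CellTiter-Glo; AC50 from standard Hill fits.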

Test [4] is described as follows: Cell Viability - Jurkat (AID 426;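 active = dose-dependent loss of cell ATP signal giving a full or clear fitted curve, ranked by lower potency value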; note: potency is the fitted concentration of half-maximal effect). Conditions: qHTS. The method in brief: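 Cytotoxicity was scored as loss of cellular ATP, measured by luciferase-based luminescence, in Jurkat clone E6-1 cells after 40 h compound treatment; tamoxifen and doxorubicin served as positive controls.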
Test [5] can be described thus: Cell Viability - Hek293 (AID 427;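 active = compounds whose dose-response curve shows a full or clear partial loss of cell viability, called from curve shape rather than a numeric limit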;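 note: potency is the fitted concentration of half-maximal effect; cells exposed to compound for 40 hours at 37 °C before reading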). Conditions: qHTS. The method in brief: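 AC50 values derive from Hill-modelled concentration-response of ATP-based luminescence, normalized between DMSO-only and 100 uM tamoxifen controls. Cells were exposed in complete culture medium for 40 hr at 37 °C before detection.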
A general note: Quantitative high-throughput screening tests each substance at several concentrations.

The nature of test [6]: Cell Viability - HepG2 (AID 433; calls by dose curve; note: potency is the fitted concentration of half-maximal effect). The following applies: qHTS. The gist of the method:
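HepG2 hepatocellular carcinoma cells (1500/well) were treated with compounds for 40 h at 37 °C in complete medium; intracellular ATP was read by CellTiter-Glo luminescence. Data were normalized to DMSO and 100 uM tamoxifen, and AC50 came from Hill fits.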

Test [7] in a line: Cell Viability - MRC5 (AID 434; calls by dose curve;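 note: potency is the fitted concentration of half-maximal effect; potency reflects cytotoxicity seen as loss of intracellular ATP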). The following applies: MRC5 lung fibroblast viability, qHTS. The method in brief: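 ATP luminescence read-out (CellTiter-Glo, 20 min RT) after 40 hr, 37 °C compound exposure of 1500 MRC5 cells/well. Data normalized to DMSO (basal) and 100 uM tamoxifen (100% inhibition); AC50 from standard Hill equation.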
Test [8] can be described thus: Cell Viability - SK-N-SH (AID 435; calls by dose curve;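 note: potency is the fitted concentration of half-maximal effect; compound exposure lasted 40 h at 37 °C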). The following applies: SK-N-SH neuroblastoma cell viability qHTS. The method in brief: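 SK-N-SH human neuroblastoma cells (1500/well) were exposed to compounds in complete medium for 40 h at 37 °C, and intracellular ATP was then measured by CellTiter-Glo luminescence. AC50 was taken from Hill fits, normalized to DMSO and 100 uM tamoxifen.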

For test [9], the target named is Glucocorticoid receptor (Homo sapiens) (UniProt P04150). Description: GR-GFP Redistribution (AID 450;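 active = compounds whose dose series gives a full or clear partial fitted curve of increased nuclear translocation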; note: potency is the fitted concentration of half-maximal effect). The following applies: U2OS GR-GFP nuclear translocation, laser cytometry, 2 h.
Chain of Glucocorticoid receptor (Homo sapiens) (P04150 whole entry, looked up, the tested form may be a part): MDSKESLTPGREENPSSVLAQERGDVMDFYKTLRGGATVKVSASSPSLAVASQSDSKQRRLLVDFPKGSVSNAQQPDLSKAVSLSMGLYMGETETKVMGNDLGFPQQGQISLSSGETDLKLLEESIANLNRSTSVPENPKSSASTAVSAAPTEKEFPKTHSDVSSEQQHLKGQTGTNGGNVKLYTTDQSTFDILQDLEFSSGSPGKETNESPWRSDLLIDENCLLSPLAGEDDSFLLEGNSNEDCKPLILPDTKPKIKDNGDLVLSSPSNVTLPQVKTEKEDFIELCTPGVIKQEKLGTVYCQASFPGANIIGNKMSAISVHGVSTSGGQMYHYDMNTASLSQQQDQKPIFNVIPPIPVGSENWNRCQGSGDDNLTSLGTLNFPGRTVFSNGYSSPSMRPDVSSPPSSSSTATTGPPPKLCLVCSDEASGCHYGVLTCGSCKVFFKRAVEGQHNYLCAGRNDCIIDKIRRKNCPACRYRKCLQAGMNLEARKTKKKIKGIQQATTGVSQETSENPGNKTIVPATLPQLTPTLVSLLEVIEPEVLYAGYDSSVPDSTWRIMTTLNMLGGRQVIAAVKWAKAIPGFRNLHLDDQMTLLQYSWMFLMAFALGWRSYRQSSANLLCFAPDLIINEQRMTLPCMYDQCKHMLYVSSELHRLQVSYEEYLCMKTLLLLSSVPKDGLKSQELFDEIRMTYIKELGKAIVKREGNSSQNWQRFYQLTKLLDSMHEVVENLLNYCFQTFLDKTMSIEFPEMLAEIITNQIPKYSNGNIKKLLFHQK
For test [10], the target named is Mitogen-activated protein kinase 10 (Mus musculus) (UniProt Q61831). Put plainly: JNK3 AlphaScreen Assay (AID 530).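 Note: kinase came from lysate of stimulated human HepG2 cells; signal reports phosphorylation of biotinylated GST-cJun 1-79 at Ser73 with 10 µM ATP; % is set by controls: 0 for no effect and ±100 for the full control effect.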 The following applies: JNK3 lysate, c-Jun phosphorylation; series mostly up to 57.1 µM. The method in brief: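 HepG2 lysate (IL-1b/TNFa pre-activated) + biotin-GST-cJun 1-79 + anti-pSer73 cJun; cpd titration, 15 min RT; ATP 10 uM start; Tris pH 7.6, MgCl2, DTT, vanadate; beads in EDTA buffer; AlphaScreen.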
(Alpha assays give light when donor and acceptor beads are brought close together.)

Test [11] is described as follows: Cell Viability - NIH 3T3 (AID 541; active = well fitted curve in the direction sought with a large enough effect; an effect the other way counts as inactive or inconclusive; note: potency is the fitted concentration of half-maximal effect; nearly all actives have a fitted effect of over 25% in size). The following applies: NIH 3T3 cell viability, qHTS; activity change, negative = cytotoxicity: at 92.2 µM (top of the series). The gist of the method:
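In this cytotoxicity screen, acute toxicity is scored as an ATP drop measured by CellTiter-Glo in NIH 3T3 fibroblasts following a 40 hr, 37 °C incubation with compound.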

Test [12] can be described thus: Cell Viability - HUV-EC-C (AID 542; active = well fitted curve in the direction sought with a large enough effect; an effect the other way counts as inactive or inconclusive; note: nearly all actives have a fitted effect of over 35% in size; note: potency is the fitted concentration of half-maximal effect). The following applies: HUV-EC-C endothelial cell viability, qHTS; series mostly up to 92.2 µM. The gist of the method:
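Concentration-dependent ATP loss in HUV-EC-C cells is the measure. Exposure lasts 40 hr at 37 °C; luminescence follows CellTiter-Glo addition, and Hill fits give AC50.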

Test [13] is described as follows: Cell Viability - SH-SY5Y (AID 544; active = well fitted curve in the direction sought with a large enough effect; an effect the other way counts as inactive or inconclusive; note: potency is the fitted concentration of half-maximal effect; nearly all actives have a fitted effect of over 55% in size). Conditions: SH-SY5Y neuroblastoma cell viability; viability change, negative = cytotoxic: at 92.2 µM (top of the series). The method in brief:
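Quantitative HTS in SH-SY5Y neuroblastoma cells, 40 hr treatment at 37 °C, ATP content by luciferase luminescence; AC50 from Hill fits.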

Test [14] is described as follows: Cell Viability - Renal Proximal Tubule (AID 545; active = well fitted curve in the direction sought with a large enough effect; an effect the other way counts as inactive or inconclusive; note: nearly all actives have a fitted effect of over 40% in size; note: potency is the fitted concentration of half-maximal effect;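 for activity change, negative = cytotoxicity: 0% = DMSO only and -100% = 100 µM tamoxifen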). The following applies: renal proximal tubule cells viability, primary cells of rat origin; activity change, negative = cytotoxicity: at 91.7 µM (top of the series). The gist of the method: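 Primary rat renal proximal tubule cells (1000/well) were treated with compounds for 40 hr at 37 °C in complete medium. Intracellular ATP was measured by CellTiter-Glo luminescence, and AC50 values came from Hill-equation fits of concentration-response data.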

A short description of test [15]: NFAT Signaling Pathway (AID 444).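 Note: carbachol stimulus at about its EC50 of 1 µM final; % is set by controls: 0 for no effect and ±100 for the full control effect.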 Conditions: Jurkat NFAT-bla M1, carbachol, beta-lactamase ratio, 5 h; at 38 µM (top of the series) unless noted. The method in brief: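 Jurkat cells with NFAT-driven β-lactamase reporter and co-expressed M1 receptor, stimulated with carbachol (final 1 uM, ~EC50), compound titration, 5 h at 37 °C. CCF4 loaded 1 h at RT; 460/530 nm ratio gave %activity and AC50.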

The nature of test [16]: Stat Signaling Pathway (AID 446).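 Note: ME-180 cervical cancer cells given 40 pM IL-6 alongside compound; SIE-controlled beta-lactamase reporter measured as 460/530 nm FRET emission ratio; % is set by controls: 0 for no effect and ±100 for the full control effect.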 The following applies: ME-180 (cervical carcinoma) SIE beta-lactamase reporter, IL-6 stimulated, 5 h. The gist of the method:
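Overnight-plated ME-180 cells bearing a STAT Inducible Element beta-lactamase reporter; 5 h co-exposure to compound and 40 pM IL-6; values normalized to 300 pM IL-6 and 125 nM JAK inhibitor controls.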

Test [17] addresses Glucocorticoid receptor (Homo sapiens) (UniProt P04150). Put plainly: GR-EFC Redistribution (AID 451; calls by dose curve; note: potency is the fitted concentration of half-maximal effect). Conditions: CHO-K1 GR-EFC translocation, beta-gal luminescence, 2 h. The method in brief: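 CHO-K1 cells expressing nuclear EA and GR-ED fragments of b-gal; compounds titrated up to 46 uM final, 2 h at 37 C. GR nuclear translocation read as complemented b-gal luminescence after 1 h RT detection.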

Test [18] has as its target Lysosomal acid glucosylceramidase (Homo sapiens) (UniProt P04062). Description: Glucocerebrosidase-p2 (AID 348; in the data active = potency below about 10 µM; note: potency is the fitted concentration of half-maximal effect). The following applies: purified GBA, blue fluorogenic substrate, 40 min. The gist of the method:
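Normal human glucocerebrosidase (0.2 nM) with blue fluorogenic substrate (80 uM final) in citrate/phosphate pH 5.9 with 10mM sodium taurocholate, 0.01% tween-20; 40 min RT, NaOH/glycine stop; fluorescence Ex 365/Em 440; AC50 from a titration from 0.6 nM upwards.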

Test [19] can be described thus: Cell Viability - N2a (AID 540; active = well fitted curve in the direction sought with a large enough effect; an effect the other way counts as inactive or inconclusive; note: potency is the fitted concentration of half-maximal effect; nearly all actives have a fitted effect of over 45% in size). Conditions: N2a mouse neuroblastoma cell viability; activity change, negative = cytotoxicity: at 92.2 µM (top of the series). The method in brief: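 In this qHTS cytotoxicity screen, ATP-dependent luciferase luminescence reports viable N2a cells after a 40 hr compound exposure in complete culture medium. Potencies are AC50 values from standard Hill equation fits.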

Test [20] is described as follows: Cell Viability - H-4-II-E (AID 543; active = well fitted curve in the direction sought with a large enough effect; an effect the other way counts as inactive or inconclusive; note: potency is the fitted concentration of half-maximal effect; nearly all actives have a fitted effect of over 35% in size). The following applies: H-4-II-E rat hepatoma viability; series mostly up to 92.2 µM. The gist of the method: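 AC50 from Hill-modelled qHTS concentration-response curves. H-4-II-E rat hepatoma cells in complete medium, 40 hr exposure at 37 °C, viability by CellTiter-Glo ATP luminescence.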

Where “and” joins values, the source holds several entries; their conditions need not be identical. Equal values may be shown once. Records with an inconclusive call do not appear. More than one record can exist for a structure, and the calls need not agree. Calls of active or inactive are those of the source. Unless noted, calls come from the whole dose curve; as a rule, active = well fitted curve in either direction with a large enough effect (not every such curve was filed as active); inconclusive = small, poorly fitted or top-dose-only effect, or another doubt; inactive = flat fitted curve, though single readings scatter.

Chain of Cytochrome P450 1A2 (Homo sapiens) (P05177 whole entry, looked up): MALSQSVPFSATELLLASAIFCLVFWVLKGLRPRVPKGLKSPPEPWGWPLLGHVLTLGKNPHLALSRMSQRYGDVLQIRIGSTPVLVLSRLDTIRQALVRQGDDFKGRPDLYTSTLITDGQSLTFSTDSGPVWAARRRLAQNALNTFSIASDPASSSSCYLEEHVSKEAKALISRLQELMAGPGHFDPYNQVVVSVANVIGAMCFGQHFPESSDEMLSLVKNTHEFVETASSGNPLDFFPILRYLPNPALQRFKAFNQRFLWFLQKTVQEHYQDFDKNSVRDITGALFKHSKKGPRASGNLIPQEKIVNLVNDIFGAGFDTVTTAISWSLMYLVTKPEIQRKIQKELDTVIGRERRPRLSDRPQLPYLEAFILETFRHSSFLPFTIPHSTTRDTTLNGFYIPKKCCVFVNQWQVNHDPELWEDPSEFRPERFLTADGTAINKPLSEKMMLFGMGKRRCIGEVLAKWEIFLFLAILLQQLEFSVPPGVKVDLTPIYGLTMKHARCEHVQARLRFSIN
Chain of Lysosomal acid glucosylceramidase (Homo sapiens) (P04062 whole entry, looked up): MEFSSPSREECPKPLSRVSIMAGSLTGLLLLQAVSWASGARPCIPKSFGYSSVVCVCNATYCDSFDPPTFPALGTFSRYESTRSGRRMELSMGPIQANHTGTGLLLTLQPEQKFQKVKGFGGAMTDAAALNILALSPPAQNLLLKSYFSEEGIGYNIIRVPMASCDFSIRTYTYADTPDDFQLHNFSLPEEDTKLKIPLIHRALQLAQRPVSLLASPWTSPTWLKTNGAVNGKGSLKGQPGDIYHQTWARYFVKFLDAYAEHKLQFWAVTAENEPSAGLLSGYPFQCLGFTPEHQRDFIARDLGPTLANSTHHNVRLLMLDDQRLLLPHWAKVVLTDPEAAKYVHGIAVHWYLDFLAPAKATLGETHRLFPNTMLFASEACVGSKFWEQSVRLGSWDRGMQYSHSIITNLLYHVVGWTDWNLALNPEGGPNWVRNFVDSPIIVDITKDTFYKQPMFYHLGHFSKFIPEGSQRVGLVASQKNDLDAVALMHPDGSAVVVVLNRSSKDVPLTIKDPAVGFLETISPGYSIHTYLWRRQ

For `Oc1ccccc1O`, in [1] (at 38 µM (top of the series)), the activity change, negative = inhibition was -9.38% (inactive). Besides, the Potency entry in test [2], in test [10] and in test [12] was “inactive” in each case. For the same molecule, the Potency in test [3] was > 92 µM (inactive); in test [4] it was 3.17 µM (active); in [5], 30.1 µM (active); in [6], > 92 µM (inactive); in test [7] it was > 92 µM (inactive); in [8], > 92 µM (inactive). Besides, the Potency in [9] was > 46 µM (inactive); in [11], 1.26 µM (active); in [13] it was 10 µM (active). In addition, the activity change, negative = cytotoxicity in test [14] was -24.1% (inactive).
With `C=C[C@H]1CN2CC[C@@H]1C[C@@H]2[C@@H](O)c1ccnc2ccc(OC)cc12`, the activity change, negative = inhibition in test [1] (at 38 µM (top of the series)) is 0.0731% (inactive) and 9.28% (inactive); in [15], -6.92% (inactive) and -0.71% (inactive). Further, the Potency result in [2] and in [10] was “inactive” each time. The activity, negative = inhibition in [16] (at 38 µM (top of the series)) is -15% (inactive) and 18.5% (inactive).
Turning to `COc1ccccc1N1CCN(CCCCNS(=O)(=O)c2cccc3c(N(C)C)cccc23)CC1`, the activity change, negative = inhibition in test [1] (at 38 µM (top of the series)) is 1.98% (inactive). Besides, the Potency entry in [2] was “inactive”. In test [16] (at 38 µM (top of the series)), the activity, negative = inhibition was -7.18% (inactive). Besides, the Potency in test [9] and in test [17] was > 46 µM (inactive) in each case.
Turning to `Clc1ccccc1-c1nc(-c2ccncc2)no1`, the Potency in test [18] is > 11.4 µM (inactive); in test [2], 0.0794 µM (active); in test [9], > 46 µM (inactive); in test [17], > 9.22 µM (inactive). For the same molecule, the activity change, negative = inhibition was -0.307% (inactive) in test [1] (at 7.69 µM (top of the series)), -8.15% [at 7.69 µM] (inactive) in test [15] and 3.99% [at 11.4 µM] (inactive) in [10]. The activity, negative = inhibition in [16] (at 7.69 µM (top of the series)) was -6.11% (inactive).
Take `N[C@H](CCCP(=O)(O)O)C(=O)O`: the activity change, negative = inhibition in test [1] (at 38 µM (top of the series)) was -8.4% (inactive); in [15], -6.29% (inactive). Besides, the Potency result is “inactive and 31.6 µM (active) and 25.1 µM (active)” in test [2]; > 46 µM (inactive) in test [9]. Further, the activity, negative = inhibition in test [16] (at 38 µM (top of the series)) is 14.7% (inactive). The Potency entry in test [10] was “inactive”.
With `Cc1nc2sccn2c(=O)c1CCN1CCC(=C(c2ccccc2)c2ccc(F)cc2)CC1`, the values for the activity change, negative = inhibition in test [1] (at 17.2 µM (top of the series)) and in test [1] (at 38 µM (top of the series)) were -10.2% (inactive) and 8.49% (inactive), respectively. For the same molecule, the activity, negative = inhibition in test [16] (at 17.2 µM (top of the series)) is -13.7% (inactive); in [16] (at 38 µM (top of the series)), 13.4% (inactive). Also, the Potency in test [9] was > 46 µM (inactive) and > 20.6 µM (inactive); in test [17], > 46 µM (inactive). In addition, the Potency entry in test [10] was “inactive”.
`CN(C)c1ccc(C(=C2C=CC(=[N+](C)C)C=C2)c2ccccc2)cc1`: the Potency in test [18] was > 11.4 µM (inactive); in test [3], 1.14 µM (active); in test [4] it was 0.0233 µM (active); in [5], 0.244 µM (active); in [6], 0.494 µM (active); in test [7] it was 0.458 µM (active). In addition, the Potency is 0.052 µM (active) in test [8]; > 46 µM (inactive) in [9]; > 9.22 µM (inactive) in [17]; 0.0316 µM (active) in test [19]; 0.2 µM (active) in test [11]; 6.31 µM (active) in [12]. The Potency is 0.0794 µM (active) in test [20], 0.1 µM (active) in [13] and 0.2 µM (active) in test [14]. The activity change, negative = inhibition in test [1] (at 7.69 µM (top of the series)) is 0.139% (inactive); in test [10], -22.8% [at 11.4 µM] (inactive).
